# Data as given in PubChem BioAssay (NCI).
# The panel holds about 83,000 compounds, 20% with a hit somewhere; the sample as a whole holds those more often.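 The endpoint reported here, percent growth, reads 100 for growth as untreated, 0 for no net growth and -100 for all cells dead.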 Active and inactive are the calls of the source. The calls were made as follows: active = growth percent below 10; inactive = the rest.
# Tested on: KM12 colon
# Assay: NCI-60 one-dose screen, 48 h (100 = growth as untreated, 0 = no growth, -100 = all killed)
# Conditions: 10 µM unless noted
row,Structure (SMILES),growth
1,NC(N)=N/N=C\c1ccc(OCc2ccccc2)cc1,58.8% (inactive)
2,CCN(CC)CCC(CNc1ccnc2cc(Cl)ccc12)c1ccc(O)cc1 (stereo not drawn),82% (inactive)
3,COS(=O)(=O)CCN(CCOS(C)(=O)=O)S(C)(=O)=O,105% (inactive)
